In PubChem BioAssay (NCATS) one finds Potency, outcome and caspase-3 activation data, which are given here for one compound.

Test [1] in a line: Cellular Toxicity (caspase-3) BJ (AID 658).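 Also: 0% = DMSO basal and 100% = 10 µM staurosporine.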 The following applies: Potency: caspase-3 activation. The essentials:
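Readout: Caspase-Glo 3/7 luminescence increase in BJ cells after 16 hr treatment at 37 °C. Staurosporine and tamoxifen served as positive controls; AC50 values came from Hill modelling of data normalized to DMSO and 10 uM staurosporine.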

Test [2] can be described thus: Cellular Toxicity (caspase-3) MRC-5 (AID 659).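 Also: 0% = DMSO basal and 100% = 10 µM staurosporine.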 The gist of the method: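 Concentration-dependent caspase 3/7 activation is measured in human normal lung fibroblasts (MRC-5) following 16-hour treatment. AC50 values come from standard Hill-equation modeling of luminescence normalized to DMSO and 10 uM staurosporine.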
Test [3] can be described thus: Cellular Toxicity (caspase-3) Mesangial (AID 660).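 Also: cells exposed to compound for 16 h before the caspase read.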 The gist of the method:
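Human renal glomerular mesangial cells (1000/well) were treated with compounds for 16 h at 37 °C in complete medium, then caspase 3/7 activity was read by Caspase-Glo luminescence. Data were normalized to DMSO and 100 uM tamoxifen; AC50 from Hill fits.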

Test [4] is described as follows: Cellular Toxicity (caspase-3) SK-N-SH (AID 661).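 Also: 0% = DMSO basal and 100% = 10 µM staurosporine.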 The gist of the method: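 SK-N-SH human neuroblastoma cells (1500/well) were treated with compounds for 16 hr at 37 °C in complete medium; caspase 3/7 activity was read by Caspase-Glo luminescence. AC50 came from Hill fits of data normalized to DMSO and 10 uM staurosporine.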
Test [5] in a line: Cellular Toxicity (caspase-3) H-4-II-E (AID 663).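 Also: cells exposed to compound for 16 hr before readout.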 The following applies: Potency: caspase-3 activation. The gist of the method: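 Apoptosis induction is scored as increased luminescence from caspase 3/7 substrate cleavage in rat hepatoma H-4-II-E cells exposed to compound for 16 hr. Activity is scaled between DMSO and 100 uM tamoxifen.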
The nature of test [6]: Cellular Toxicity (caspase-3) Hek293 (AID 664).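 Also: cells exposed to compound for 16 h at 37 °C before readout.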 The following applies: HEK293 caspase-3 activation, DMSO = 0%, 100 µM tamoxifen = 100%; at 92.2 µM (top of the series). The gist of the method:
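HEK293 cells were exposed to compounds in complete medium for 16 hr at 37 °C, then caspase-3/7 activity was read by Caspase-Glo 3/7 luminescence after 20 min at room temperature. Data normalized to DMSO and 100 uM tamoxifen; AC50 from Hill fits.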

Test [7] is described as follows: Cellular Toxicity (caspase-3) N2a (AID 665).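 Also: compound exposure lasted 16 h at 37 °C before readout.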 The essentials:
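Mouse N2a neuroblastoma cells (1500/well) were treated with compounds for 16 h at 37 °C, then caspase-3/7 activity was read by Caspase-Glo luminescence after 1 h at room temperature. Data were normalized to DMSO and 10 uM staurosporine; AC50 from Hill fits.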

Test [8] in a line: Cellular Toxicity (caspase-3) NIH 3T3 (AID 666).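 Also: 0% = DMSO basal and 100% = 100 µM tamoxifen stimulation.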 The gist of the method:
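Mouse NIH 3T3 fibroblasts (1000 cells/well) were treated with compound for 16 hr at 37°C in complete medium; caspase-3/7 activity was read by Caspase-Glo luminescence. Normalized to DMSO and 100 uM tamoxifen; AC50 from Hill fits.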

Test [9] is described as follows: Cellular Toxicity (caspase-3) Renal Proximal Tubule (AID 667).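 Also: cells exposed to compound for 16 hours at 37 °C before detection; 0% = DMSO basal and 100% = 10 µM staurosporine.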 The following applies: Potency: caspase-3 activation. The gist of the method:
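Luminescent caspase 3/7 signal from peptide-aminoluciferin cleavage measures apoptosis in freshly isolated rat kidney proximal tubule cells after 16 h compound exposure. Concentration-response data are normalized to DMSO and 10 uM staurosporine, and AC50 values come from Hill equation fits.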

In test [10] the target is Cytochrome P450 2C9 (Homo sapiens) (UniProt P11712). The test is described as follows: qHTS Assay for Inhibitors and Substrates of Cytochrome P450 2C9 (AID 883). Also: % is scaled to controls: 0 for no effect and ±100 for the full control effect; nearly all actives have a fitted effect of over 60% in size. The essentials: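 Inhibition of CYP2C9 is scored as loss of luminescence, with 57uM sulphaphenazole defining 100% inhibition. Substrate Luciferin-H is used at 100uM, equal to its KM; enzyme at 10nM in 25mM KPO4, 60 min at 37C with NADPH regeneration.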
Cytochrome P450 2C9 (Homo sapiens), sequence (P11712 whole entry, looked up): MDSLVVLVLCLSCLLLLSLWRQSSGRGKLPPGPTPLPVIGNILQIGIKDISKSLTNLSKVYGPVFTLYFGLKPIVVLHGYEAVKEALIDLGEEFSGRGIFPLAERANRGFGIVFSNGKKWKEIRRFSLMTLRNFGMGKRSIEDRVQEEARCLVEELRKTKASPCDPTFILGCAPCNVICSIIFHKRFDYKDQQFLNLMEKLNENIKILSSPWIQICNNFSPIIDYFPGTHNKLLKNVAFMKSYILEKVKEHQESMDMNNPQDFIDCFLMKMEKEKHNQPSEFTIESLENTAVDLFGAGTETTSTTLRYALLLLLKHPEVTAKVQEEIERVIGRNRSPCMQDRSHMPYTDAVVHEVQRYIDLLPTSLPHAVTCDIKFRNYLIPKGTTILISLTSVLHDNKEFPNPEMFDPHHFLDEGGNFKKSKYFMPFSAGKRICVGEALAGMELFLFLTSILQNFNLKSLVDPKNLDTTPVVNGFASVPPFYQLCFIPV
Background: qHTS replaces the single test concentration by a dilution series.

For test [11], the target named is Cytochrome P450 3A4 (Homo sapiens) (UniProt P08684). The test is described as follows: qHTS Assay for Inhibitors and Substrates of Cytochrome P450 3A4 (AID 884). Also: potency is read from the fitted curve at half-maximal effect; nearly all actives have a fitted effect of over 50% in size. The gist of the method:
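20 nM human CYP3A4 with 25 uM Luciferin-PPXE (at KM) in 200 mM KPO4, preincubated 10 min with compound; NADPH regeneration started a 60 min RT reaction. Luciferin detected by luminescence, normalized to 57 uM ketoconazole as full inhibition.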

Test [12] has the same target. Description: qHTS Assay for Activators of Cytochrome P450 3A4 (AID 885). Also: nearly all actives have a fitted effect of over 65% in size. The gist of the method:
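20nM CYP3A4 + 25uM Luciferin-PPXE (=KM), 200mM KPO4; cpd 10 min RT; NADPH regen, 60 min RT; stop w/ detection buffer, 20 min; luminescence. Normalized to 57 uM ketoconazole.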

Test [13] has as its target Cytochrome P450 2D6 (Homo sapiens) (UniProt P10635). Description: qHTS Assay for Inhibitors and Substrates of Cytochrome P450 2D6 (AID 891). Also: potency is read from the fitted curve at half-maximal effect; nearly all actives have a fitted effect of over 60% in size. The gist of the method:
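Human CYP2D6 (5 nM) with 30 uM Luciferin-ME EGE (at Km) in 100 mM KPO4, compound preincubated 10 min, then NADPH regeneration system for 60 min at room temperature. Luciferin read by luminescence; normalized to 1.43 uM quinidine.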

The target in test [14] is Cytochrome P450 2C19 (Homo sapiens) (UniProt P33261). The test is described as follows: qHTS Assay for Inhibitors and Substrates of Cytochrome P450 2C19 (AID 899). Also: % is scaled to controls: 0 for no effect and ±100 for the full control effect; nearly all actives have a fitted effect of over 60% in size. The gist of the method:
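5nM enzyme + 10uM Luciferin-H EGE (=KM), 50mM KPO4; cpd pin-transferred, 10 min 37C; NADPH regen, 60 min 37C; stopped w/ luciferin detection reagent, 20 min; luminescence. Normalized to 57uM ketoconazole (AC100).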

Test [15] can be described thus: MultiTox-Fluor Cytotoxicity Assay - LYMP1-001 - Dead Cells (AID 946).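 Also: 0% = DMSO and 100% = tetraoctylammonium bromide.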 The essentials:
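AC50 from Hill fit of concentration-response; data normalized to DMSO (basal) and 15 uM tetraoctylammonium bromide (100%). LYMP1-001 lymphoblastoid cells, 2500/well, 16 hr compound at 37 C; dead-cell protease fluorescence, Ex/Em 485/520.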

The nature of test [16]: MultiTox-Fluor Cytotoxicity Assay - LYMP1-001 - Live Cells (AID 947). Also: potency is read from the fitted curve at half-maximal effect.
A short description of test [17]: Cell Viability - LYMP1-002 - Assay at 16 hr (AID 948). Also: potency is read from the fitted curve at half-maximal effect. The gist of the method:
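LYMP1-002 human lymphoblastoid cells, 2500/well; 5 hr 37 C; cpd 16 hr 37 C; CellTiter-Glo 30 min RT; luminescence (ATP). Concentration-response, Hill-fit AC50. Pos ctrl tetraoctylammonium bromide.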

The nature of test [18]: MultiTox-Fluor Cytotoxicity Assay - LYMP1-002 - Dead Cells (AID 960).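 Also: 0% = DMSO and 100% = tetraoctylammonium bromide; nearly all actives have a fitted effect of over 60% in size.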 The gist of the method:
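Human lymphoblastoid cells (LYMP1-002), 2500/well in complete medium, were exposed to compounds for 16 hr at 37 C. Dead-cell protease activity was read as bis-AAF-R110 fluorescence (Ex/Em 485/520), normalized to DMSO and 15 uM tetraoctylammonium bromide; AC50 from Hill fits.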

Test [19] is described as follows: MultiTox-Fluor Cytotoxicity Assay - LYMP1-003 - Dead Cells (AID 961).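 Also: 0% = DMSO and 100% = tetraoctylammonium bromide; nearly all actives have a fitted effect of over 70% in size.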 The essentials: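 Human lymphoblastoid LYMP1-003 cells (2500/well) were treated with compounds for 16 hr at 37 C in complete medium. Dead-cell protease release was read by bis-AAF-R110 fluorescence (Ex/Em 485/520). AC50 came from Hill fits, normalized to DMSO and 15 uM tetraoctylammonium bromide.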

Structures are written as SMILES. Values joined by “and” are separate entries in the source; they are usually repeats but may differ in a detail not shown here. Identical values can stand only once. Values without a mark were called inactive. Results filed as inconclusive are left out. Active and inactive are the calls of the source. Calls follow the shape of the dose curve; as a rule, active = well fitted curve in the direction sought with a large enough effect; inconclusive = small, poorly fitted or top-dose-only effect, or another doubt; inactive = no such curve, though single readings can be large; an effect the other way counts as inactive or inconclusive.

Cytochrome P450 3A4 (Homo sapiens), sequence (P08684 whole entry, looked up): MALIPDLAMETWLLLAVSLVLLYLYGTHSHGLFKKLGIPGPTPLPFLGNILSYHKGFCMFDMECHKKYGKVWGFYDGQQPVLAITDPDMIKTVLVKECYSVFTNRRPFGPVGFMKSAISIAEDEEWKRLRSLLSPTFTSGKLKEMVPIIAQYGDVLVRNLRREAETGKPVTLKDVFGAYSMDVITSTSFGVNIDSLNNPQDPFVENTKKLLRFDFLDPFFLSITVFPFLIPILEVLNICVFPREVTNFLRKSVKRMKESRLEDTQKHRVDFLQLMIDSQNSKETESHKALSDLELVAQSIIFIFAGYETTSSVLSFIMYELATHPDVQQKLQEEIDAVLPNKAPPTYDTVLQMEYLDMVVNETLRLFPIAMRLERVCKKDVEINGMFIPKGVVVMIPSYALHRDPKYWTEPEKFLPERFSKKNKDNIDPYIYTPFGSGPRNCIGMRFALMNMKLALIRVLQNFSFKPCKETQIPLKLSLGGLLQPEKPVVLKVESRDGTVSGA
Cytochrome P450 2C19 (Homo sapiens), sequence (P33261 whole entry, looked up): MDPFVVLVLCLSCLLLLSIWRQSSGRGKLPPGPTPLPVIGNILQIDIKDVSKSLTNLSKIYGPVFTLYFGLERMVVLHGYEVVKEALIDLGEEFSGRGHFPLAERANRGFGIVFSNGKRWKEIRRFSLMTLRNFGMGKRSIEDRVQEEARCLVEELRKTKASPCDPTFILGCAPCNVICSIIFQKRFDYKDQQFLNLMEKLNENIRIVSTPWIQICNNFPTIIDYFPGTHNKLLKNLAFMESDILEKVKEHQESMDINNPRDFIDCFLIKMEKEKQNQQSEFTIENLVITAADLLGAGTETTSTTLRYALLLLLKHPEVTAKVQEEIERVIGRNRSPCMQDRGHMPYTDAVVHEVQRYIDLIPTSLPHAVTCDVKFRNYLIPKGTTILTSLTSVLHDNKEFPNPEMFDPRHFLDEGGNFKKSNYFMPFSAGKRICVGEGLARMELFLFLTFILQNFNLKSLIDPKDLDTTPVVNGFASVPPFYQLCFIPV
Cytochrome P450 2D6 (Homo sapiens), sequence (P10635 whole entry, looked up): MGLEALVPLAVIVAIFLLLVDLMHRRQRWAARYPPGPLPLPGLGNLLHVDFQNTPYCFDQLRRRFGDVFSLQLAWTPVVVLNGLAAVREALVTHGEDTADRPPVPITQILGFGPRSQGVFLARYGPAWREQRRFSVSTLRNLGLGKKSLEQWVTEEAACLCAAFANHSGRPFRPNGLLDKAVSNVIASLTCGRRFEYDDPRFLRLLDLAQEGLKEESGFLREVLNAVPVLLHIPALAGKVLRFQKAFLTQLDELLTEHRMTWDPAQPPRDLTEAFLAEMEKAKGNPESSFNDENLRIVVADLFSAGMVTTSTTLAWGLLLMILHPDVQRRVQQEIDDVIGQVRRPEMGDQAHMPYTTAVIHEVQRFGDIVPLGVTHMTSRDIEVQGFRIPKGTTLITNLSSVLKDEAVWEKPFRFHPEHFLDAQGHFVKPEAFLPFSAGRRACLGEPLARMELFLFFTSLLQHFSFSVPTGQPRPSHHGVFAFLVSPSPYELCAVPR

As to `N=C1C=CC(=C(c2ccc(N)cc2)c2ccc(N)cc2)C=C1`, the Potency result in [1], in test [5], in test [9], in [10], in test [12] and in [14] was “inactive” in each case. For the same compound, the Potency result in [15], in test [18] and in test [19] was “inactive” throughout. The call in test [2], in test [3], in test [4], in test [7] and in test [8] was inactive. Moreover, the caspase-3 activation in test [6] was -1.95%. The Potency in test [11] is 12.6 µM (active) and 3.16 µM (active); in [13], 1.58 µM (active); in test [16], 15.8 µM (active); in test [17] it was 25.1 µM (active).
